# High-throughput results deposited in PubChem by National Center for Advancing Translational Sciences (NCATS).
# RORgamma inh: blocks mouse ROR gamma transcriptional activity; P51450; Drosophila S2 Gal4-RORgamma UAS-luciferase reporter, 20 h; Potency, µM (doses to about 53.6 µM), for inactives: at the top dose activity change, negative = inhibition, actives largely listed as inhibitors; hit rate 5.4% among 310,000; AID 2551; note: potency is the fitted concentration of half-maximal effect; nearly all actives have a fitted effect of over 60% in size
# Target sequence (P51450 whole entry, looked up, the tested form may be a part): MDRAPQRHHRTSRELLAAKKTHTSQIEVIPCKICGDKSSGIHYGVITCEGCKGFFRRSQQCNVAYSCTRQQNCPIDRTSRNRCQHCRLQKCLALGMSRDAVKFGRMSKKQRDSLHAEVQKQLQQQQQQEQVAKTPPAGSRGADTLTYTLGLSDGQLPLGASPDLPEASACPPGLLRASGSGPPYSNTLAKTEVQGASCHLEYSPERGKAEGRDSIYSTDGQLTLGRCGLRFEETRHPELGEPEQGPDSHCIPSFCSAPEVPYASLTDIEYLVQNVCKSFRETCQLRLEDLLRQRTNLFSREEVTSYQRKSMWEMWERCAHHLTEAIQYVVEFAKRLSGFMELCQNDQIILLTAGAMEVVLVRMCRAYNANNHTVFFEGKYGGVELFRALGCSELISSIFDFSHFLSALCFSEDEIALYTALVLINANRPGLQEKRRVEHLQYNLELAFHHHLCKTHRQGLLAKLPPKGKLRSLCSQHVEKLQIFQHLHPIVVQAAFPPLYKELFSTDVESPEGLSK
#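 Using a luciferase readout, inhibitors were identified by reduced reporter activity in Drosophila cells coexpressing a copper-inducible Gal4–ROR gamma fusion and UAS-driven Photinus luciferase, incubated 20 hr after 700 uM copper sulfate.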
# Gal4-VP16 FLuc: inhibits Gal4-VP16 luciferase reporter, ROR gamma counter-screen; Drosophila S2 Gal4-VP16 UAS-luciferase, luminescence, 20 h; Potency, µM (titrated, usually from 53.6 µM), inactives show top-dose activity, negative = inhibition, actives largely listed as inhibitors; hit rate 3.5% among 310,000; AID 2546;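 note: Gal4-VP16 expression switched on by copper sulfate through the metallothionein promoter; potency is the fitted concentration of half-maximal effect; nearly all actives have a fitted effect of over 50% in size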
# TDP1 cell CPT: DT40-hTDP1 cell growth loss with CPT | chicken DT40 Tdp1-/-;hTDP1 cells + 20 nM CPT, ATP luminescence, 48 h | Potency, µM (doses to about 46.2 µM), for inactives: at the top dose activity change, negative = growth inhibition, hits mostly inhibitors | hit rate 12% among 420,000; note: potency is the fitted concentration of half-maximal effect; nearly all actives have a fitted effect of over 55% in size
#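 Chicken DT40 Tdp1-/- cells complemented with human TDP1, 400 cells/well, exposed to compounds plus 20 nM camptothecin for at least 48 h at 37 C; viability read as ATP content by CellTiter-Glo luminescence.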
# DT40 TDP1 no CPT: qHTS for Inhibitors of human tyrosyl-DNA phosphodiesterase 1 (TDP1): qHTS in cells in absence of CPT. DT40 Tdp1-/- hTDP1 cells, no CPT, ATP luminescence, 48 h. Potency, µM (titrated, usually from 46.2 µM), for the others: at the top dose activity change, negative = growth inhibition, hits mostly inhibitors. hit rate 15% among 420,000. AID 686978, 2013; note: potency is the fitted concentration of half-maximal effect; nearly all actives have a fitted effect of over 55% in size
#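 Cells were dispensed at 400 per well, compounds added by pin tool, plates incubated ≥48 hr at 37 °C, then CellTiter-Glo added for 30 min at room temperature before luminescence reading. Line: DT40 Tdp1-/- complemented with hTDP1; camptothecin omitted.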
# IL1B secr inh: blocks inflammasome-driven IL-1 beta release; THP-1 LPS/ATP IL-1B secretion, AlphaLISA, 16 h; stronger effect = lower value; activity change, % at 57.5 µM; hit rate 4.7% among 360,000; in the data active = activity change below about -50%; inconclusive = mostly about -30% to -49%
#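 Secreted IL-1B measured by AlphaLISA bead assay after 16 h compound exposure of THP-1 cells; compounds (final up to 57.5 uM) added 1 h before LPS (250 ng/mL) and ATP (1.25 mM) stimulation; lower signal means less secretion.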
# ELG1 DNA repair: inhibitors of ELG1-dependent DNA repair in HEK293T cells | HEK293T ELG1-luciferase reporter, luminescence, 16 h; DNA damage induced by 5-fluorouridine | Potency, µM (top dose mostly 46.1 µM), without a hit: at the top dose activity change, negative = inhibition, most hits filed as inhibitors | hit rate 2.3% among 330,000 | AID 504467; note: potency is the fitted concentration of half-maximal effect; nearly all actives have a fitted effect of over 55% in size
#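 Step one: seed 2,000 cells per well. Step two: pin-transfer compound or DMSO alongside 5-fluorouridine. Step three: incubate 16 hr, 37 °C, 5% CO2. Step four: add ONE-Glo, wait 30 min, read luminescence.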
# Numbers without * were called inactive; u = inconclusive; x = no result given; [ ] = dose if it differs, or a comment. In the library only some 21% were active in any assay of this set; here they are far more common. Unless noted, calls come from the whole dose curve; as a rule, active = well fitted curve in the direction sought with a large enough effect; inconclusive = small, poorly fitted or top-dose-only effect, or another doubt; inactive = no such curve, though single readings can be large; an effect the other way counts as inactive or inconclusive. % is set by controls: 0 for no effect and ±100 for the full control effect.
SMILES,RORgamma inh,Gal4-VP16 FLuc,TDP1 cell CPT,DT40 TDP1 no CPT,IL1B secr inh,ELG1 DNA repair
COc1ccccc1-c1noc(-c2ccccc2C(=O)NCc2ccco2)n1,31%,1%[10 µM],-28%,u,20,u
CCOC(=O)C1=C(C)N(C[C@@H]2CC[C@@H](Cc3ccc(-c4ccccc4)cc3)O2)C(=O)NC1c1ccc(-c2ccccc2)cc1 (stereo partly specified),x,x,u,u,-3,12%
Cn1c(=O)c2c(-c3ccccc3)n(-c3cc(C(=O)O)ccc3O)cc2n(C)c1=O,x,x,-15%,5%,8,x
O=C1N[C@H](Cc2ccccc2)COC(=O)[C@H](Cc2ccc(F)cc2)C/C=C\C[C@@H]1CC(=O)N(CCO)Cc1ccccc1,x,x,u,16µM*,u,u
O=C(/C=C/c1ccc(Cl)cc1Cl)c1ccc[nH]1,32%,6%[10 µM],u,u,-86*,u
Cc1[nH]nc2c1C(C(C)C)C(C#N)=C(N)O2 (stereo unspecified),7%,-2%,u,u,-87*,u
CC(C)(C)OC(=O)N1CCC[C@H]1c1nnc(SCc2cccc(Cl)c2)o1,22%,-8%,-1%,-29%,-14,u
COc1cccc(/C=N/Nc2ccc([N+](=O)[O-])cc2)c1O,16%,10%,-23%,u,u,u
COc1ccccc1Nc1nc(C)c(C(=O)Nc2ccccc2)s1,39%,3%,15µM*,u,-53*,1%
Cc1cccc(Nc2cc(C)nc3nc(Cc4ccc(Cl)cc4)nn23)c1,x,x,21µM*,u,x,x
CC12CCC(C[N+](C)(CCC[N+](C)(C)C)C1)C2(C)C (stereo unspecified),2%,5%,u,u,x,x
CCOc1ccc(NC(=S)N2CCN(c3ccc(N4CCOCC4)nn3)CC2)cc1,3%,-5%,10%,17%,-22,u
CC1=CC2=NC(=O)/C(=C\c3cc(C)n(-c4cccc(Cl)c4)c3C)C(=N)N2O1,-32%,-7%,u,9.2µM*,1,u
CC(=O)NCCC(=O)Nc1cc(S(=O)(=O)N2CCCCC2)ccc1N1CCN(C)CC1,x,x,-11%,-8%,-4,2%
CC(C)(C)C#CCn1c(/C=[N+](\[O-])C2CCCCC2)nc2ccccc21,10µM*,-13%,12µM*,18µM*,18,-7%
CN[C@H](C)C(=O)NC[C@H]1O[C@@H](n2cc(C)c(=O)[nH]c2=O)C[C@@H]1O,x,x,-84%,-89%,36,x
COc1ccc(-c2ncncc2-c2ccc(OC)c(OC)c2)c(O)c1,-5%,-8%,-11%,-17%,-14,u
CCc1cccc(NC(=O)COC(=O)CSc2ccc(C)cc2)c1,x,x,-14%,-29%,10,x
CCOc1ccc(-c2nc(-c3ccncc3)no2)cc1OCC,21%,4%,-17%,-20%,36,25%
CN(C)c1ccc(-c2noc(C3CC(=O)N(c4ccc5c(c4)OCCO5)C3)n2)cc1 (stereo unspecified),x,x,4.6µM*,2.9µM*,x,x
COc1cccc(NC(=O)C2CC(=O)N=C(N)S2)c1 (stereo unspecified),17%,-1%,-30%,-1%,9,0%
O=C(NC1CCS(=O)(=O)C1)/C(=C\c1ccco1)NC(=O)c1ccccc1 (stereo unspecified),2%,-16%,4%,-8%,-63*,0%
O=C(NC(=S)Nc1ccc(N2CCCCC2)c(Cl)c1)c1ccc2c(c1)OCCO2,3.2µM*,6.3µM*,16µM*,21µM*,-7,-13%
Cc1oc(-c2cccc(Cl)c2)nc1CN1CCC(C(=O)NC(C)C)CC1,x,x,-16%,-8%,x,x
CCn1cc(CN2CCc3c([nH]c4ccccc34)C2c2cccc(O)c2)c(C)n1 (stereo unspecified),19%,5%,-1%,u,4,u
SMILES,RORgamma inh,Gal4-VP16 FLuc,TDP1 cell CPT,DT40 TDP1 no CPT,IL1B secr inh,ELG1 DNA repair
COc1ccc(-c2csc(C(C)(O)c3cccnc3)n2)cc1 (stereo unspecified),x,x,16µM*,21µM*,-65*,x
CCOC(=O)CC1=C(C(=O)OCC)C(c2cccnc2)C(C#N)=C(N)O1 (stereo unspecified),-4%,16%,-1%,1%,-13,6%
Oc1ccc(NCc2ccccc2OCc2ccccc2Cl)cc1,x,x,15µM*,5.2µM*,x,x
Cc1cc(-c2ccc(C)c(S(=O)(=O)NCCCN3CCN(c4ccccc4)CC3)c2)on1,16%,-11%,u,23µM*,-7,u
CCN1C(=NCCN2CCOCC2)N[C@@H](c2ccccc2)C(C(=O)OC)=C1C,-38%,5%,-8%,-9%,-4,u
Cc1ccccc1NC(=O)c1ccccc1NC(=O)c1cccs1,33%,23%,-16%,-14%,5,-1%
Cc1nnc(SCC(=O)Nc2c(Cl)cccc2Cl)n(N)c1=O,x,x,u,-11%,5,3%
C=C(C)c1cccc(C(C)(C)NC(=O)N2CCN(C(=O)OCC)CC2)c1,x,x,-11%,-11%,9,x
Cc1ccc(C(=O)NC(=C(Cl)Cl)S(=O)(=O)c2ccccc2)cc1,-10%,-11%,u,21µM*,-95*,u
CCOC(=O)c1cc(S(=O)(=O)NCc2ccccc2)[nH]n1,x,x,-9%,-6%,x,x
O=C(NC1CCCCCC1)C1CCN(S(=O)(=O)c2cccc3cccnc23)CC1,65%,6%,-3%,-10%,-5,-13%
COc1ccc(CCNC(=O)c2cc(-c3cc(Cl)ccc3O)n[nH]2)cc1OC,-18%,-4%,u,12µM*,-6,u
Cc1ccccc1CCNC(=O)c1cc(C2CC2)nc2c1cnn2C(C)C,x,x,21µM*,u,-24,u
CCOc1cccc2cc(C(=O)NCc3ccc(Cl)cc3)c(=N)oc12,6%,-21%,u,u,-65*,u
COc1ccc(COC(=O)N/N=C2/C[C@@H](O)[C@@H](O)[C@@H]3[C@@H]4C(=O)N([C@@H](C)c5ccccc5)C(=O)[C@H]4CC[C@H]23)cc1,14%[10 µM],-20%[10 µM],x,x,x,x
CCC(=O)N1CCc2cc(S(=O)(=O)NCCC(=O)Nc3ccc(N(CC)CC)cc3C)ccc21,x,x,u,23µM*,x,x
COc1ccccc1N1CCN(CCCNC(=O)Cn2ncc3c([nH]c4ccccc43)c2=O)CC1,2%,-3%,u,21µM*,-27,14%
Cc1ccc(C(=O)Nc2nc(=O)n(C(=O)C3CC3)s2)cc1,19%,1%,21µM*,16µM*,u,-2%
Cc1cc(C)nc(-n2nc(C)c3c2N(Cc2ccccc2F)C(=O)CC3c2ccc(Cl)cc2)n1 (stereo unspecified),x,x,23µM*,23µM*,x,x
O=C(Nc1cc(Cl)cc(Cl)c1)C1CCC(=O)N1Cc1ccccc1Cl (stereo unspecified),u,16µM*,23µM*,u,u,-7%
Cc1noc(C)c1S(=O)(=O)N1CCCC(C(=O)NCCc2ccc(Cl)cc2)C1 (stereo unspecified),u,-4%,u,u,0,4%
OCCn1c(SC2CCCCC2)nc2ccccc21,-21%,u,-21%,u,-11,3%
